# According to PubChem BioAssay AID504766 (The Scripps Research Institute Molecular Screening Center, 2011):
# Out of some 340,000 compounds screened, about 3,400 (1%) were called active. The sample as a whole holds a higher share of actives than the screen did. Unmarked numbers belong to inactive results.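 The calls were made as follows: active = inhibition above the mean over all tested compounds plus 3 SD (cut at about 4.2% in these data); inactive = the rest.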
# Molecular target: Nuclear receptor subfamily 0 group B member 1 (Homo sapiens) (UniProt P51843)
# Assay: DAX1 (NR0B1) inhibitors, primary screen, cell-based, HEK293, Gal4-DAX1, luciferase luminescence (AID 504766);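 also: 0% = DAX1-transfected cells with DMSO and 100% = empty-vector control cells with DMSO; inhibition shows as a rise in luminescence from relieved DAX1 repression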
# Settings: HEK293 Gal4-DAX1 luciferase reporter, at 6.75 µM, hits give high values
# Chain of Nuclear receptor subfamily 0 group B member 1 (Homo sapiens) (P51843 207-470 limits assumed): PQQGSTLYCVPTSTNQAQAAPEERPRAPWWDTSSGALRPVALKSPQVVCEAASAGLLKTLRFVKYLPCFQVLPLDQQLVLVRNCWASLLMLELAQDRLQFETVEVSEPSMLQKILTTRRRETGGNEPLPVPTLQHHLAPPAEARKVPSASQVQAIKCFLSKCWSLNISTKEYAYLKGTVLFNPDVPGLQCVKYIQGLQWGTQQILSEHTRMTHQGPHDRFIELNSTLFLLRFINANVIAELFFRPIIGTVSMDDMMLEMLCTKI
row,SMILES,inhibition
1,CN1CCN(/N=C/c2ccc(C#N)cc2)CC1,2.94%
2,Clc1ccccc1-c1cc(COc2ccc3ccccc3c2)no1,4.61% (active)
3,Cc1nnc(SC(C)C(=O)c2c[nH]c3ccccc23)n1C1CC1 (configuration not stated),0.71%
4,COc1ccc(Cl)cc1NC(=O)CN(C)C(=O)c1cn(-c2ccccc2)nc1-c1cccs1,-0.65%
5,Cc1cc(C)c2cc(C#N)c(N3CCNCC3)nc2c1,0.35%
6,CN(C)/C=C(/C(=O)c1ccccc1Cl)S(C)(=O)=O,-0.35%
7,O=C(CSc1nc2ccccc2s1)Nc1ccc(C(=O)O)cc1,4.73% (active)
8,Cc1ccc(NC(=O)CN(C)CC(=O)Nc2cccc(F)c2)cc1[N+](=O)[O-],-3.16%
9,Cc1ccc(S(=O)(=O)N2CCN(C(=O)CCC(=O)NC3CCCc4ccccc43)CC2)cc1 (configuration not stated),4.27% (active)
10,CCn1c(SCC(=O)Nc2ccc3c(c2)OCCO3)nnc1-c1ccncc1,6.79% (active)
11,Cc1cc(C(F)(F)F)c(C#N)c(SCC(=O)NC2CC2)n1,-0.39%
12,O=C(C[C@H]1C[C@H]2c3cc(NS(=O)(=O)c4ccc(F)cc4)ccc3O[C@H]2[C@H](CO)O1)NCc1cc(F)ccc1F,-0.52%
13,COc1ccc(-c2ccc(CN3C(C(C)C)C(=O)N(Cc4cn(CC5CCCCC5)nn4)CCS3(=O)=O)cc2)cn1 (configuration not stated),-0.57%
14,N/C(=N\OS(=O)(=O)c1cccc([N+](=O)[O-])c1)c1ccncc1,4.92% (active)
15,O=C(CCc1ccc(S(=O)(=O)N2CCOCC2)cc1)NN=C1CCCCCCC1,0%
16,CC(=O)Nc1cccc(C(=O)OCN2C(=O)c3ccccc3C2=O)c1,0.92%
17,Cn1c(=O)c([N+](=O)[O-])c(Oc2ccccc2)c2ccccc21,1.91%
18,Cc1cc(C)n(-c2nc(O)cc(=O)[nH]2)n1,4.76% (active)
19,CC1=C(C(=O)Nc2cccc(C(=O)NCC(C)c3ccccc3)c2)SCCO1 (configuration not stated),3.58%
20,COc1ccc(N)cc1NC(=O)CN1CCOCC1,1.8%
21,CC(=O)OCC(COC(C)=O)OC(C)=O,-0.24%
22,Nc1ccc2nn(-c3ccc(Cl)cc3)nc2c1,5.29% (active)

row,SMILES,inhibition
1,CC(=O)c1ccc(OCC(=O)N(C)C2CCS(=O)(=O)C2)cc1 (configuration not stated),-0.31%
2,COC(=O)N(C)C[C@@H]1OCc2cnnn2CCCC(=O)N([C@@H](C)CO)C[C@@H]1C,1.06%
3,CSc1ncccc1C(=O)N1CCCC(Nc2ccc(F)c(F)c2)C1 (configuration not stated),-0.54%
4,CC1(C2CC2)NC(=O)N(CC(=O)N2CCN(c3ccccc3F)CC2)C1=O (configuration not stated),-0.4%
5,O=C1c2ccccc2C(=O)c2c1cccc2N1CCN(Cc2ccccc2)CC1,4.26% (active)
6,O=C(OCc1ccccc1)N1CCC2CC1c1ccc(-c3ccc4c(c3)OCO4)cc12 (configuration not stated),0.14%
7,CCN(CC)C(=O)CSc1ncnc2c1cnn2-c1ccccc1,0.89%
8,CSc1ncnc2c1ncn2CCCNCC1CCCCC1,-0.19%
9,O=C1NC(Cc2ccccc2)c2nc3ccc(Br)cc3c(=O)n2-c2cc3ccccc3cc21 (configuration not stated),0.19%
10,C#CCN(C[C@@H]1[C@@H](OC(=O)NC2CC2)[C@@H](OC(=O)NC2CC2)Cn2c(=O)ccc(=O)n21)S(=O)(=O)c1ccc(C)cc1,-0.06%
11,CCOC(=O)C=Cc1ccc(C(=O)OCC)[nH]1,-1.29%
12,O=C(CN1CCN(S(=O)(=O)c2cc(Cl)ccc2Cl)CC1)c1ccc(O)c(O)c1,0.26%
13,COc1ccc(-n2nc(C(=O)NCC(=O)N3CCN(c4ccccc4OC)CC3)c3ccccc3c2=O)c(OC)c1,-1.07%
14,CSc1ncnc2c1ncn2CCCNCc1ccco1,0.14%
15,CCCc1ccc(S(=O)(=O)N2CCN(C(=O)c3cc(C)on3)CC2)cc1,-0.87%
16,O=C(CN1C(=O)NC2(CCCCCC2)C1=O)NC1CC1,-0.19%
17,CC(C)CC(=O)N/C(N)=N/c1nc2ccccc2s1,0.77%
18,CCOc1ccc(NS(=O)(=O)c2ccc(C(=O)NCC3CCCO3)cc2)cc1 (configuration not stated),0.78%
19,O=C(COc1ccc(Br)cc1)OCC(=O)c1ccc[nH]1,-1.15%
20,CC1C(=O)N(Cc2cn(CC3CCCCC3)nn2)CCS(=O)(=O)N1Cc1ccc(-c2cccc(N(C)C)c2)cc1 (configuration not stated),0.14%
21,O=C(CN1C(=O)NC2(CCc3ccccc32)C1=O)NC1CCCCC1 (configuration not stated),-0.26%
22,C[C@H](CO)N1C[C@H](C)[C@@H](CN(C)S(=O)(=O)c2ccc(Oc3ccccc3)cc2)OCc2cn(nn2)CCCC1=O,0.27%

row,SMILES,inhibition
1,COc1ccc(NC(=O)CN2C(=O)NC(C)(c3ccccc3)C2=O)cn1 (configuration not stated),1.1%
2,Cc1ccc(S(=O)(=O)N2C[C@H]3n4c(=O)ccc(=O)n4C[C@H](OC(=O)NC4CCCC4)[C@@]3(O)C2)cc1,0.12%
3,O=C(CN1CCCSc2ccccc21)N1CCN(S(=O)(=O)c2cccc(F)c2)CC1,-0.31%
4,CCCCN1C(=O)C(CC(=O)NCc2cccs2)CC(C(=O)N2CCOCC2)=C1C (configuration not stated),1.03%
5,CC(C)NC(=O)Nc1ccc2c(c1)C(=O)N([C@H](C)CO)C[C@H](C)[C@@H](CN(C)Cc1ccc(C(F)(F)F)cc1)OCCCC[C@@H](C)O2,0.43%
6,CC1CC(=NNC(=O)C2COc3ccccc3O2)CC(C)(C)C1 (configuration not stated),0.05%
7,Cc1cccc(C(=O)NC2CCN(CC(=O)Nc3cccc(Cl)c3)CC2)c1,0.29%
8,N/C(=N\OC(=O)c1ccc([N+](=O)[O-])cc1)c1ccccn1,0.14%
9,Cc1cc2cc3n(c2nn1)N=C(Cl)CC3,1.28%
10,COc1ccc(Cn2c(=O)oc3ccccc32)cc1,0.51%
11,O=C(NC1CCCCCCC1)c1cccs1,0.85%
12,Nc1ccc(-c2nnc(-c3ccccc3)o2)cc1,4.37% (active)
13,Cc1[nH]c2ccccc2c1C(=O)C(=O)NCc1nnnn1-c1cccc(F)c1,-0.63%
14,COc1cc2nnn(-c3ccncc3)c2cc1OC,1.02%
15,Cc1ccccc1NC(=O)Cc1nc(COC(=O)C(C)(C)Oc2ccc(Cl)cc2)cs1,-0.05%
16,C#Cc1cc(N2CCN(C(=O)c3ccoc3)CC2)n2nc(-c3cccc(Cl)c3)cc2n1,-0.19%
17,COc1ccc(C(=O)OCC(=O)c2cc(C)n(CC3CCCO3)c2C)cc1[N+](=O)[O-] (configuration not stated),0.28%
18,CN(C)c1ccc(-c2nnc(-c3cccnc3)o2)cc1,2.53%
19,COc1cccc(OCC(=O)NNC(=O)c2cnccn2)c1,5.68% (active)
20,COc1cc(/C=N/N2CCN(c3ccccc3)CC2)ccc1OC(C)=O,-0.26%
21,Nc1ccc(C(=O)Nc2ccccc2N)cc1,22.7% (active)
22,Cc1cc2[nH]ncc2cc1NC(=S)NC(=O)c1ccccc1,5.71% (active)

row,SMILES,inhibition
1,CCCC(=O)N1c2ccccc2NC2=C(C(=O)CCC2)C1c1ccc(F)cc1 (configuration not stated),-0.04%
2,COc1ccc(Cl)cc1C(=O)Nc1ccc(N(C)C(C)=O)cc1,-0.13%
3,CC1=C(C(=O)N2CCOCC2)CC(CC(=O)NCCN2CCOCC2)C(=O)N1CCC1=CCCCC1 (configuration not stated),1.93%
4,CCN(CC)CCN(C(=O)c1ccc2c(c1)CCCC2)c1nc2c(OC)cccc2s1,-0.58%
5,COCOCCn1cc(CN2CCS(=O)(=O)N(Cc3ccc(-c4ccc(OC)cc4)cc3)C(CC(C)C)C2=O)nn1 (configuration not stated),-0.18%
6,COc1ccc(-c2noc(CCC(=O)N3CCN(c4cccc(C)c4)CC3)n2)cc1,0.39%
7,NS(=O)(=O)c1ccc(CNC(=O)c2cc(S(=O)(=O)N3CCOCC3)ccc2N2CCCC2)cc1,-0.73%
8,N#Cc1ccsc1NC(=O)CN1CCN(S(=O)(=O)c2cc(Cl)ccc2Cl)CC1,-0.1%
9,CN(C)C(CNC(=O)c1cc(Br)c(Br)s1)c1ccco1 (configuration not stated),-0.16%
10,COc1ccc(NC(=O)CN2C(=O)CSC2=O)cc1,4.34% (active)
11,COc1ccc(C2Nc3ccccc3C(=O)N2c2ccc(F)cc2)cc1Cn1nnc2ccccc21 (configuration not stated),-0.72%
12,CN(C)CCNc1ccc(-c2n[nH]c(=O)c3ccccc23)cc1[N+](=O)[O-],4.46% (active)
13,COc1ccc(C(=O)O/N=C(\N)c2ccccn2)cc1[N+](=O)[O-],4.71% (active)
14,COc1ccccc1CCNC(=O)c1cnccn1,0.75%
15,COc1cccc(NC(=O)CN(C)C(=O)c2cc(Cl)nc3ccccc23)c1,-0.56%
16,Cc1cccc(S(=O)(=O)N(C)C[C@@H]2OCc3cnnn3CCCC(=O)N([C@H](C)CO)C[C@@H]2C)c1,-0.51%
17,COc1ccc(-c2nnc(SC(C)C#N)o2)cc1 (configuration not stated),4.68% (active)
18,CC(C#N)(NC(=O)CN1CCN(S(=O)(=O)c2cc(C(F)(F)F)ccc2Cl)CC1)C1CC1 (configuration not stated),4.49% (active)
19,O=C(c1ncn2c1c(=O)[nH]c1ccccc12)N1CCc2ccccc2C1,-0.1%
20,O[C@H]1CN(Cc2cccs2)[C@@H](c2ccc(Cl)cc2)C[C@@H]1n1cc(C2CC2)nn1,0.8%
21,Cc1ccc(C=O)c([B-](F)(F)F)c1,-0.38%
